High-throughput results as filed in PubChem.
KDM5B inh: blocks human KDM5B histone demethylase activity | Q9UGL1 | KDM5B demethylase, FDH-coupled NADH fluorescence (FDH is formaldehyde dehydrogenase) | Potency, µM (doses to about 57.7 µM), hits mostly inhibitors | hit rate 2.6% among 220,000; active = well fitted inhibition curve with a large enough effect; inconclusive = small, poorly fitted or top-dose-only effect; inactive = no such curve, though single readings can be large or run the other way; note: potency is the fitted concentration of half-maximal effect; 0% is about no effect; nearly all actives have a fitted effect of over 70% in size
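Coupled FDH/NAD⁺ fluorescence readout. KDM5BΔAP 200 nM final; compound titration, 10 min RT preincubation; substrate mix 12.5 µM H3K4me3, 25 µM 2-OG, 50 µM Fe(II), 100 µM ascorbate, 0.25 mM NAD⁺, 0.25 U/mL FDH; ΔRFU over 30 min.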
IP6K1 inhibitor: inhibitors of human IP6K1; Q92551; IP6K1 kinase, ADP-Glo luminescence, 2 h; hits give low values; activity change, % (series mostly up to about 58 µM); hit rate 0.81% among 140,000; AID 1645851; in the data active = activity change below about -25%; note: % is set by controls: 0 for no effect and ±100 for the full control effect
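ADP-Glo luminescence measures ADP made by human IP6K1 during a 2 h RT reaction with ATP/IP6 (mix at 1.3 mM/130 uM); top library doses 57.5 and 19.1 uM final.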
* = called active by the depositor; i = inactive; u = inconclusive; x = no result shown. Compounds with a hit are over-represented: about 2.8% of the library has one in this group of screens.

SMILES	KDM5B inh	IP6K1 inhibitor
Cc1cn2nc(C(=O)NCCc3cccs3)cc2c(N2CCSCC2)n1	14µM*	7
Cc1ccc(NC(=O)Cc2nc(CSc3nncn3-c3ccccc3C)cs2)cc1	i	x
CC(C)C(OC(=O)/C=C/c1ccc(C(F)(F)F)cc1)C(=O)NC(N)=O (stereo not drawn)	i	x
N#Cc1cccc(-c2cn3c(n2)N(C(=O)c2ccoc2)CCC3)c1	25µM*	4
O=C(NCCc1ccccc1F)c1ccc2nnc(-c3cc(C(F)(F)F)cc(C(F)(F)F)c3)n2c1	x	-2
CCCNC(=O)Cc1csc2nc(C)c(-c3cc(C)n(-c4cccc(C)c4C)n3)c(=O)n12	u	14
COc1nc2nc(CC3CC3)n(C)c2cc1-c1ccncc1	u	2
CC1(COCC2CC2)COc2ccc(C(=O)Nc3ccc(Cl)cc3)cc2N1 (stereo not drawn)	u	4
COc1cccc(CC(=O)NCC2Cn3cccc3CN2Cc2ccccc2)c1 (stereo not drawn)	x	-14
CC(=O)N1CCN(C(=O)c2nc3sccn3c2-c2cccc(C(F)(F)F)c2)CC1	x	15
CC1=CCC2C(C)(C)CCCC2(C)C1CC/C(C)=C/CC/C(C)=N/O (stereo not drawn)	i	x
O=C(NCc1ccco1)[C@@H]1Cc2nc[nH]c2CN1Cc1ccc(Cl)cc1	u	9
Cc1nn(-c2ccc(C(F)(F)F)cc2)c(C)c1[C@@H]1C=C[C@@H](NC(=O)Nc2ccccc2)C1	i	-11
NC(=O)CSc1oc(-c2ccco2)nc1S(=O)(=O)c1ccc(Cl)cc1	u	-22
CC(C)(C)CC(=O)N1CCN2C(=O)c3cc(-c4ccc(Cl)cc4)ccc3NC(=O)[C@H]2C1	u	-1
O=Cc1ccc(-c2ccc(F)cc2)cc1	89µM*	-12
Fc1ccc(Cc2nc3nccc(-c4ccsc4)n3n2)cc1	25µM*	-2
Cc1cccc(C(=O)N2CCC3(CC2)CC(Cc2ccc(F)cc2)CCO3)c1 (stereo not drawn)	i	-3
Cc1ccc(C)c(C(=O)NCc2nnc3c(-c4nc(C5CC5)no4)cccn23)c1	25µM*	8
CN(Cc1ccccc1)Cc1cc(C[C@H]2CNCC[C@H]2CC(=O)N2CCN(c3ccccn3)CC2)no1	18µM*	0
CC(C)C(=O)N1CCN(C(=O)Cn2cnc3sccc3c2=O)CC1	i	x
CC(C)NC(=O)c1nc(-c2ccsc2)c2ccccn12	112µM*	-20
O=C(O)C1CCN(S(=O)(=O)c2ccc(Cl)c(Cl)c2)CC1	i	x
Cn1c2c(c3ccccc31)CN(C(=O)Nc1ccccc1F)CC2	22µM*	-10
C#CCNC(=O)c1nc(-c2ccc([S+](C)(=O)[O-])cc2)c2ccccn12	i	-20
SMILES	KDM5B inh	IP6K1 inhibitor
Cc1ccc(CNC2c3ccccc3-c3ccccc32)cc1	i	x
Cc1c(C)c2ccc(OCC(=O)Nc3ccc4c(c3)OCCO4)cc2oc1=O	i	x
O=C(NCc1cccc(F)c1)C1CCCN(c2nc3ncccc3o2)C1 (stereo not drawn)	i	10
CCCCn1nc(C(=O)Nc2cc(OC)c(OC)cc2C)c2ccccc2c1=O	i	x
NC(=O)c1ccc(NC(=O)C[C@H]2NC(=O)c3ccccc3NC2=O)cc1	i	14
COc1cc(OC)cc(-c2onc(C)c2C(=O)NCCC(c2ccccc2)c2ccccc2)c1	32µM*	-16
COc1ccccc1-c1cc(C(=O)NCc2c(C)cc(C)[nH]c2=O)c2c(c1)N(C)CCO2	u	-1
OC1CC(c2cc(N3CCC(c4nnc5ccccn45)CC3)ncn2)C1 (stereo not drawn)	i	4
Cc1noc(-c2ccc3c(c2)OCO3)c1C(=O)NCCCc1ccccc1	25µM*	-2
CCN(CC)C(=O)c1cc(-c2ccccc2Cl)nc2ccccc12	i	x
CCN(CC)S(=O)(=O)c1ccc(C)c(NC(=O)c2ccc(OC(F)F)cc2)c1	i	x
O=C(Nc1cccc2cnccc12)c1cccc(S(=O)(=O)N2CCCCC2)c1	i	x
O=C(CCCN1C(=O)COc2ccc(C(=O)COc3cccc(Cl)c3)cc21)NCC1CC1	i	-6
O=c1c2cc(-c3ccc(F)cc3)nn2ccn1CC(O)c1ccc(F)cc1 (stereo not drawn)	20µM*	0
COc1ccc(Cl)cc1-c1ccc2c(c1)C(=O)N1CCN(C(=O)C3CCCC3)C[C@H]1C(=O)N2	20µM*	4
COc1ccc(-c2ccnc(-c3nnc(C)n3CCN(C)C)c2)cc1OC	28µM*	-6
CN(Cc1ccccc1OCC(=O)O)CC1CCN(C)C1(C)C (stereo not drawn)	i	22
O=[S+]1([O-])c2cnccc2OC(Cn2cccc2)CN1Cc1cccc(F)c1 (stereo not drawn)	x	-11
Cc1ccccc1-c1nc(N2CCOCC2)cc2c1CN(Cc1ccccc1)C2=O	32µM*	10
CN1CC2(CCCN(CC3CC3)C2)c2cc(C(=O)NCCOc3ccccc3)ccc21 (stereo not drawn)	35µM*	-3
O=C(NCCc1ccc(Cl)cc1)c1nc(-c2cccnc2)c2ccccn12	u	11
CCOc1ccc(NC(=O)c2c(NCc3cc(OC)c(OC)cc3OC)sc3c2CCCC3)cc1	u	-30*
O=[S+]1([O-])c2cccnc2O[C@@H](COCc2ccccc2)CN1CCc1ccccc1	x	9
O=C(CNC(=O)c1ccc(-c2cnc3ccccc3c2)cc1)NCc1cccc(C(F)(F)F)c1	x	21
CNc1nc(-c2[nH]c(C)c(C(=O)OC)c2C)cs1	i	x
SMILES	KDM5B inh	IP6K1 inhibitor
CCOc1ccc(C2Cn3nnc(-c4nc(-c5ccccc5Br)no4)c3CO2)cc1 (stereo not drawn)	22µM*	-2
CCCc1noc(-c2cccn3c(CNC(=O)Cc4ccccc4OC)nnc23)n1	i	8
COc1ccc(NC(=O)CCc2ccnc(N3CCCC3)c2)c(C)c1	25µM*	-17
CN(C)c1cccc(C(=O)N2CCC3(CC2)N=C(c2cccc(Br)c2)NO3)c1	32µM*	-10
O=C(NCC1CC1)c1nc2c(o1)CCN(Cc1ccc3[nH]ccc3c1)CC2	i	20
Cc1nc(N(C)C)ncc1C(=O)N[C@@H]1CCNC[C@H]1O	14µM*	16
COc1cccc(N2CCN(C(=O)c3cc(NC(=O)C(C)C)cc4nc(C)ccc34)CC2)c1	i	13
COc1ccc2c3c1CN(C(=O)NCc1ccccc1)CC3=CC(C)(C)CO2	x	5
Cn1c(=O)n([C@H]2CCCN(S(=O)(=O)Cc3ccccc3)C2)c2ncccc21	i	15
Cc1cccc2ncc(C(=O)NCc3cc4n(n3)CCCNC4)c(=O)n12	28µM*	13
COc1ccc2[nH]c(C[C@@H]3C[C@@H](C(C)C)[C@H](CN(C)C)C=C3C)nc2n1	u	2
Cc1cc(C(=O)NC2CCS(=O)(=O)C2)c2ccc(F)cc2n1 (stereo not drawn)	i	x
Cc1ccccc1CC(=O)NC1CCCC1	i	x
CN(C)C[C@@H]1CN(c2ncccn2)C[C@H]1N	i	6
COc1ccc(-c2ccnc(-c3nnc(C)n3Cc3ccccc3)c2)cc1OC	35µM*	-6
CN1c2cc(C(=O)N3CCOCC3)ccc2OCC1CC(=O)NC(C)(C)C (stereo not drawn)	i	8
COc1ccc(-c2ccnc(N[C@H]3CO[C@H]4[C@@H]3OC[C@@H]4NC(=O)N3CCOCC3)n2)cc1	u	-12
Cc1cn2nc(C(=O)N3CCN(c4ccccc4)CC3)cc2c(N2CCCC2)n1	u	-2
Cc1nc(N(C)C)ncc1C(=O)N1CCN(c2ccccc2C#N)CC1	28µM*	5
COc1ccc(NC(=O)C2CC(=O)N(c3n[nH]c4ccccc34)C2)cn1 (stereo not drawn)	u	17
